According to PubChem BioAssay AID2284205 (EPA ToxCast):
Calls of active or inactive are those of the source. The calls were made as follows: active = hit-call score of the fitted dose curve at least 0.9, where 1 is the maximum; inactive = score below 0.9.

Molecular target: Peroxisome proliferator-activated receptor gamma (Homo sapiens) (UniProt P37231)
Experiment: ERF_TW_NR_hPPARG: Eurofins (ERF) Nuclear Receptor (NR) Radioligand Binding LeadHunter Assay for human Peroxisome Proliferator-activated Receptor gamma (PPARg) Agonism, conducted at Taiwan lab site
Description: ERF_TW_NR_hPPARG is a biochemical, single-readout assay that uses extracted gene-proteins in a cell-free assay. Measurements were taken 24 hour after chemical dosing in a 96-well plate. See PPARgamma Human NHR Binding (Agonist Radioligand) Assay, Panlabs.ERF_TW_NR_hPPARG is an assay component calculated from the ERF_TW_NR_hPPARG assay. It is designed to measure radioligand binding using a type of binding reporter as detected by scintillation counting with radiometry technology.Data from the assay component ERF_TW_NR_hPPARG was analyzed at the assay endpoint, ERF_TW_NR_hPPARG, in the positive analysis fitting direction relative to DMSO as the negative control and baseline of activity. Using a type of binding receptor, gain-of-signal activity can be used to understand changes in binding receptor as they relate to gene PPARG.To generalize the intended target to other relatable targets, this assay endpoint is annotated to the nuclear receptor intended target family, where the subfamily is non-steroidal.
Human recombinant PPARgamma-LBD expressed in insect cells are used in modified Tris-HCl buffer pH 7.2. A 0.03 ug aliquot is incubated with 5 nM [3H]Rosiglitazone and 1 ug anti-GST antibody for 24 hours at 4C. Non-specific binding is estimated in the presence of 10 uM rosiglitazone. Receptors are counted to determine [3H]Rosiglitazone specifically bound. […]

Peroxisome proliferator-activated receptor gamma (Homo sapiens), sequence (P37231 whole entry, looked up): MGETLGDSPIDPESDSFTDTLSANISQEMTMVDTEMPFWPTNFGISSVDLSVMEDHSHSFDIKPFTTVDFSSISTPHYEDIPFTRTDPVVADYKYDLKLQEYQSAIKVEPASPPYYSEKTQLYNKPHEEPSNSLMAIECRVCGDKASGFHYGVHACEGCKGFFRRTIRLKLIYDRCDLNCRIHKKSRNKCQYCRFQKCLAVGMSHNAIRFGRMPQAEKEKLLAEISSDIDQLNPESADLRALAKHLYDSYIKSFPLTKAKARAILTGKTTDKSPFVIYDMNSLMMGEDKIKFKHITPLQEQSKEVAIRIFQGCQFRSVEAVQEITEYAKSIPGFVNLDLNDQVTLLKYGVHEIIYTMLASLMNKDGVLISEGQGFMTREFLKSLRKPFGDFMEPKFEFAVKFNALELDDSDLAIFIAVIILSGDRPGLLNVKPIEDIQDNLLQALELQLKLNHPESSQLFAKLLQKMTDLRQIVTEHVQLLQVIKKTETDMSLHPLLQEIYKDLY

**Q.** O=C(O)C(F)(F)C(F)(F)C(F)(F)C(F)(F)C(F)(F)C(F)(F)C(F)(F)C(F)(F)F was tested. Which AC50 did it give?
**A.** The AC50 was 18.6 µM (active).

**Q.** COC(=O)C(F)(F)C(F)(F)OC(F)(C(F)(F)F)C(F)(F)OC(F)=C(F)F (configuration not stated) was tested. Which AC50 did it give?
**A.** The AC50 was 3.72 µM (active).
